# Results published in the supplement of paper PMC10981050.
# Several values for one entry are separate records, joined by “and”; a condition that tells them apart may be missing. Equal entries are not always repeated. Structures can show the parent of a compound that is named as a salt.
# Key:
# Assay in all cases: cell viability relative to vehicle control; higher = less cytotoxic
# Details in all cases: 10 µM
# K562 = test system: K562
# Outline: (§1)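 Mutant clones made by CRISPR editing and their isogenic wild-type counterparts, from four leukaemia lines, were exposed to a single 10 µM dose of each library compound for 48 h. The supernatant was then removed and CellTiter-Glo luminescence was read. Viability was reported as percent of the on-plate vehicle control.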
# MARIMO = test system: MARIMO
# Outline: as §1
# MOLM14 = test system: MOLM14
# Outline: as §1
# OCI-AML2 = test system: OCI-AML2
# Outline: as §1
SMILES,cell viability (K562; SRSF2 genotype: SRSF2 P95H/wt),cell viability (K562; SRSF2 genotype: SRSF2 wt/wt) [%],cell viability (MARIMO; SRSF2 genotype: SRSF2 P95H/wt) [%],cell viability (MARIMO; SRSF2 genotype: SRSF2 wt/wt) [%],cell viability (MOLM14; SRSF2 genotype: SRSF2 P95H/wt) [%],cell viability (MOLM14; SRSF2 genotype: SRSF2 wt/wt) [%],cell viability (OCI-AML2; SRSF2 genotype: P95H/wt) [%],cell viability (OCI-AML2; SRSF2 genotype: wt/wt) [%]
CN1CCN(c2ccc(Nc3cc(-c4cccc(-n5ccc6cc(C7CC7)cc(F)c6c5=O)c4CO)cn(C)c3=O)nc2)CC1,15.9% and 12.5%,29.8,18.2,0.49,0.81,1.57,2.87,4.49
Cc1cc(C)c(/C=C2\C(=O)Nc3ccccc32)[nH]1 [Semaxanib (SU5416)],102% and 103%,105,88.3,97.4,20,19.8,28.1,39.9
C[C@@H]1CC[C@@]2(OC1)O[C@H]1C[C@H]3[C@@H]4CC=C5C[C@@H](O)C[C@@H](O)[C@]5(C)[C@H]4CC[C@]3(C)[C@H]1[C@@H]2C [Ruscogenin],96.3% and 102%,98,98.9,103,103,110,89.2,94.3
CC(C)(C)c1cc(C(C)(C)C)c(NC(=O)c2c[nH]c3ccccc3c2=O)cc1O [Ivacaftor (VX-770)],79.4% and 75.5%,76.1,101,111,85.7,87.5,91.7,86
COc1cc(O)c(C(=O)c2ccccc2)cc1S(=O)(=O)O [Sulisobenzone],99.1% and 89.9%,94.3,95.4,104,97.8,101,88.7,104
COC(=O)CNC(=O)C(=O)OC,93% and 96.6%,96.3,89.1,90.8,92.6,94.5,56.9,64.9
CC[C@@H](CO)NCCN[C@@H](CC)CO [Ethambutol HCl],99.5% and 99.3%,98.7,99.4,112,100,102,104,107
O=C(Cn1cnnn1)N[C@@H]1C(=O)N2C(C(=O)O)=C(CSc3nncs3)CS[C@H]12 [Ceftezole sodium],108% and 99.1%,120,101,105,109,110,123,118
CCCCCCCCCCCCCC(=O)OCC(COC(=O)CCCCCCCCCCCCC)OC(=O)CCCCCCCCCCCCC [Tritetradecanoin],107% and 104%,103,100,107,101,102,102,107
O=c1cc(CN2CCOCC2)occ1OCCCCCSc1ccnc2cc(C(F)(F)F)ccc12,59.9% and 65.2%,60.1,49.4,37.7,58.9,68.5,27.6,34.3
